From the supplement of paper PMC11732987, “Enantioselective OTUD7B fragment discovery through chemoproteomics screening and high-throughput optimisation” (Communications Chemistry, 2025)

Assays:
Assay in all cases: log2 ratio of Biotin-Ahx-Ub-VS probe labelling (fragment/DMSO); higher = less target engagement (more negative = stronger competition), active = hit call of the paper (q ≤ 0.05, log2 ratio ≤ -1)
Details in all cases: compound concentration: 200 uM; treatment time: 3 h
OTUD6B = molecular target: T1, OTUD6B (UniProt Q8N6M0)
T1 sequence (whole entry): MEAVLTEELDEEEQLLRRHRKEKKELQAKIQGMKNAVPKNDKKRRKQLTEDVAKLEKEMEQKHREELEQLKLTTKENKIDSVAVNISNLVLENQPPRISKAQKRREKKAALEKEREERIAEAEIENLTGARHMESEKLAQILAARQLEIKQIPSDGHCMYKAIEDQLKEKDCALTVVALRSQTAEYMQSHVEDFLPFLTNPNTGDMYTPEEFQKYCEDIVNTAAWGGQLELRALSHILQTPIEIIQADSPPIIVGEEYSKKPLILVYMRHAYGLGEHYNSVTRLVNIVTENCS
How it was run: (§1)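 Labelling with Biotin-Ahx-Ub-VS (0.5 µM final, 1 h) followed a 3 h triplicate treatment of HEK293T lysate (495 µg per sample, Tris/CHAPS/IGEPAL buffer with protease inhibitors) with fragment at 200 µM or vehicle. Labelled DUBs were NeutrAvidin-enriched, digested with LysC and trypsin, and run by diaPASEF LC-MS/MS. The values, average log2 fragment/vehicle ratios by unpaired t-test, come from global-median-normalised Spectronaut label-free quantities. Proteins with ≥2 unique peptides were used.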

OTUD7B = molecular target: T2, OTUD7B (UniProt Q6GQQ9)
T2 sequence (whole entry): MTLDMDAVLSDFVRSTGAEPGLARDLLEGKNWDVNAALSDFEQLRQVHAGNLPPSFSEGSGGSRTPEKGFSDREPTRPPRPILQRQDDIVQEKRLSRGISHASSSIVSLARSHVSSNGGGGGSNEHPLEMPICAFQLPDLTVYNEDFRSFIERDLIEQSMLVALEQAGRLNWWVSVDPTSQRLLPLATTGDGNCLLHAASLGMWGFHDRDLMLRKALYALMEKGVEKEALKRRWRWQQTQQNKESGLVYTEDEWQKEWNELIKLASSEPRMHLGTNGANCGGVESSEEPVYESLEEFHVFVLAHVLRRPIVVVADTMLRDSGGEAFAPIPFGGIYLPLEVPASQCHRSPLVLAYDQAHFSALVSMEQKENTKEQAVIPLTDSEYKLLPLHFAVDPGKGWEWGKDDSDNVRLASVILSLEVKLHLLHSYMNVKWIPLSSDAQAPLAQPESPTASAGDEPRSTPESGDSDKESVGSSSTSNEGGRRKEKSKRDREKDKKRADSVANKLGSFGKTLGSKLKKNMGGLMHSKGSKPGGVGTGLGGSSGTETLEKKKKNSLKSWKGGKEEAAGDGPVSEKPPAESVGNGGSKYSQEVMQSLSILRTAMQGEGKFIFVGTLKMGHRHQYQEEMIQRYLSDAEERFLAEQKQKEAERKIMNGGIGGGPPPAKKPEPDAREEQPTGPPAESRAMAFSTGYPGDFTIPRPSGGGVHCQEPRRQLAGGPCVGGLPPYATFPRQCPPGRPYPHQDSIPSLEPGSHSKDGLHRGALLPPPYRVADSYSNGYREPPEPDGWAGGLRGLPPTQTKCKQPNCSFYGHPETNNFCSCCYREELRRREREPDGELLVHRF
How it was run: as §1

PRPF8 = PRPF8 (UniProt Q6P2Q9)
How it was run: as §1

PSMD7 = molecular target: T3, PSMD7 (UniProt P51665)
T3 sequence (whole entry): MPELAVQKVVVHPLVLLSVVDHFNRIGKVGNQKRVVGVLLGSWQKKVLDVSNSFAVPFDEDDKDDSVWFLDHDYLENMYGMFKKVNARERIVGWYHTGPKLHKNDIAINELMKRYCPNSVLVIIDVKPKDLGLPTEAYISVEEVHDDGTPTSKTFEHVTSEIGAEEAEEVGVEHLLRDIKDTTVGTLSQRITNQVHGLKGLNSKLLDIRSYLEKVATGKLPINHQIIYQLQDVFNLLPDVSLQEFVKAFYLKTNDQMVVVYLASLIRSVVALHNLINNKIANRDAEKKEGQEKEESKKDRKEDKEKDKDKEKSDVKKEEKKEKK
How it was run: as §1

UCHL1 = UCHL1 (UniProt P09936)
How it was run: as §1

UCHL3 = molecular target: T4, UCHL3 (UniProt P15374)
T4 sequence (whole entry): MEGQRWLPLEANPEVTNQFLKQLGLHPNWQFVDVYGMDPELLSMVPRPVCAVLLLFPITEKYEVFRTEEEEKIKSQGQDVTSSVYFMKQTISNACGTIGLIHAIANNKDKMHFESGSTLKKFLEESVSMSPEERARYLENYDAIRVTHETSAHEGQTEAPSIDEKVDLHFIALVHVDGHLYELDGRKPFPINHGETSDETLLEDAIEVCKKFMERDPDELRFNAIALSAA
How it was run: as §1

UCHL5 = molecular target: T5, UCHL5 (UniProt Q9Y5K5)
T5 sequence (whole entry): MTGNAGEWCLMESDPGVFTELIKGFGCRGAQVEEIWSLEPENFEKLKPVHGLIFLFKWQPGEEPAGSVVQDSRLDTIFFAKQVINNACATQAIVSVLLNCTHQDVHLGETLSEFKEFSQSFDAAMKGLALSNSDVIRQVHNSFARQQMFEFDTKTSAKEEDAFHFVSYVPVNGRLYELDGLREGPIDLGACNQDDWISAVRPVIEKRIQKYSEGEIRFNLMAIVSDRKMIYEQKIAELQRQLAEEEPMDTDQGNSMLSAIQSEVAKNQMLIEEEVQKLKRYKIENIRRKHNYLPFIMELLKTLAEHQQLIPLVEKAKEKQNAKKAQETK
How it was run: as §1

USP10 = USP10 (UniProt Q14694)
How it was run: as §1

USP15 = molecular target: T6, USP15 (UniProt Q9Y4E8)
T6 sequence (whole entry): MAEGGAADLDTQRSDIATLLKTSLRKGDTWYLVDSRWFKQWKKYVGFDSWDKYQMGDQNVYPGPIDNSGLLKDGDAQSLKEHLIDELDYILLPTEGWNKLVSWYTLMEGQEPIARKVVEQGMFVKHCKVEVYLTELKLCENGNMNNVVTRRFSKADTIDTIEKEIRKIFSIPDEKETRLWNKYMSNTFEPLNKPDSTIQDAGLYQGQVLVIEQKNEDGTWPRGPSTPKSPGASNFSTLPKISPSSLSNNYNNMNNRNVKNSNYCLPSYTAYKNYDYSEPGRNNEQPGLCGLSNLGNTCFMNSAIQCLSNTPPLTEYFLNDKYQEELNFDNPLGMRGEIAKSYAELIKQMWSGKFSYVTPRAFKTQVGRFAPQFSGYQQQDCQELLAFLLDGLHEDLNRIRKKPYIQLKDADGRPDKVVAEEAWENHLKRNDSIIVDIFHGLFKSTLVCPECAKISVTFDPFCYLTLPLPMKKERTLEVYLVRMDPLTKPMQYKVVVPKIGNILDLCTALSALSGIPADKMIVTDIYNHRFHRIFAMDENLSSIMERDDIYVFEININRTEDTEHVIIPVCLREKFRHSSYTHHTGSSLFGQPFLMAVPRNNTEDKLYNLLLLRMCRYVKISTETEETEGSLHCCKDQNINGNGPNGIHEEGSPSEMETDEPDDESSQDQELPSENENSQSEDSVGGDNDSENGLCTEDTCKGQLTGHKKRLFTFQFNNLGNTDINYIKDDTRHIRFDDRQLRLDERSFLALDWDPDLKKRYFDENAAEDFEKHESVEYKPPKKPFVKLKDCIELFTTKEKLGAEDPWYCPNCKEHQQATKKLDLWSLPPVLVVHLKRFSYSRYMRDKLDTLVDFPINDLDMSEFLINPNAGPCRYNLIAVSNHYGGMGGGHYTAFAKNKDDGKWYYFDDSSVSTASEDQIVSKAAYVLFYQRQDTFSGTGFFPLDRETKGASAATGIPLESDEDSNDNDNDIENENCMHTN
How it was run: as §1

USP16 = USP16 (UniProt Q9Y5T5)
How it was run: as §1

Measured: log2 ratio of Biotin-Ahx-Ub-VS probe labelling

USP16, sequence (Q9Y5T5 whole entry, looked up): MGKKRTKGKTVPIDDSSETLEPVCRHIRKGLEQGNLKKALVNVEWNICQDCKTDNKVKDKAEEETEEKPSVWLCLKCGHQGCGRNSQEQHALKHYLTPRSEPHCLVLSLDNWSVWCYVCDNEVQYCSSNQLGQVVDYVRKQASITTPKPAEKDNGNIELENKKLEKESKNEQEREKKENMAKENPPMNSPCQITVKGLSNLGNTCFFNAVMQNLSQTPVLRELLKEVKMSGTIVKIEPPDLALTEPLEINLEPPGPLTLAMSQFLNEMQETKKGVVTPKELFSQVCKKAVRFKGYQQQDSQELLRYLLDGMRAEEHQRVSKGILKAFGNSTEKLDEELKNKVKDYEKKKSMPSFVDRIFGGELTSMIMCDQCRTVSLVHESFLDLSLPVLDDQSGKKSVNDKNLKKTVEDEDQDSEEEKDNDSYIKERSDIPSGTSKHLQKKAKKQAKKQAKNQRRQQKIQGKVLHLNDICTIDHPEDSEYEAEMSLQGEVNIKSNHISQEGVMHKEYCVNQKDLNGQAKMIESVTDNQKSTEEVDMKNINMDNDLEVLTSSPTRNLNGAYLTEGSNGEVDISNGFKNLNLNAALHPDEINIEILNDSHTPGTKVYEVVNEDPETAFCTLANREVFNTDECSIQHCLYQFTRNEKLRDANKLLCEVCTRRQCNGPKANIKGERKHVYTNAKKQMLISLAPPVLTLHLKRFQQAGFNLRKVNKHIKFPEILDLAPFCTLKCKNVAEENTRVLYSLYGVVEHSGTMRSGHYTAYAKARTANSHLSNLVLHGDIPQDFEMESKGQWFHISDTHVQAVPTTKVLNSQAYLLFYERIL
USP10, sequence (Q14694 whole entry): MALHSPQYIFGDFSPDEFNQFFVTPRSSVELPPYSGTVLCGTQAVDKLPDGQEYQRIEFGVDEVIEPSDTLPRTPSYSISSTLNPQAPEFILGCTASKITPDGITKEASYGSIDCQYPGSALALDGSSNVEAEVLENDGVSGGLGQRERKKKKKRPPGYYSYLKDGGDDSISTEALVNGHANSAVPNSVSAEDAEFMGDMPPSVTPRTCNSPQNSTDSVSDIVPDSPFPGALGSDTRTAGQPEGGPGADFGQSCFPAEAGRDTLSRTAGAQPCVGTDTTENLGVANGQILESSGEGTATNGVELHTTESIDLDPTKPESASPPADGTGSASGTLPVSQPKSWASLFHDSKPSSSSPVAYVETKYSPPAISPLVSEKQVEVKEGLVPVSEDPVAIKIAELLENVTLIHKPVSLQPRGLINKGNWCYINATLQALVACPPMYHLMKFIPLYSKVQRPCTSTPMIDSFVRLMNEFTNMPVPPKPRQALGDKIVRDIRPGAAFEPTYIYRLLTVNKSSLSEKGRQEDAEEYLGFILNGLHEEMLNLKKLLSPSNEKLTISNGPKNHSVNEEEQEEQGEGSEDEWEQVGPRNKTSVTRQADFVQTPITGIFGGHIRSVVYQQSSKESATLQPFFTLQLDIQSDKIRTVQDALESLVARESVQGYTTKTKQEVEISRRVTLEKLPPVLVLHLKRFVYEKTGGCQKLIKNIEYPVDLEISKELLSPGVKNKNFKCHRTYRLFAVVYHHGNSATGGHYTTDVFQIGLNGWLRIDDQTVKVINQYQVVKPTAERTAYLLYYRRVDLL
UCHL1, sequence (P09936 whole entry, looked up): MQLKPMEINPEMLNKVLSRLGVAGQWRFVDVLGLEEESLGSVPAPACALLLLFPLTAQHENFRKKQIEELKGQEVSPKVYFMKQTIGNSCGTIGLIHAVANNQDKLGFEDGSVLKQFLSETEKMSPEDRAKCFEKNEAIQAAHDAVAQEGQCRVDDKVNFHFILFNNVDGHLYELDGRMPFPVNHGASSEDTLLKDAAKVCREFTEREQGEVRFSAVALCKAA

O=C(O)C1Cc2ccccc2CN1C(=O)CCl (stereo not given)
active: UCHL1 -1.8
inactive: OTUD6B -0.439 | OTUD7B -0.732 | PRPF8 -0.175 | PSMD7 -0.239 | UCHL3 -0.19 | UCHL5 -0.324 | USP10 -0.112 | USP15 -0.35 | USP16 0.23
